Assay results from ChEMBL document CHEMBL1201862, “PubChem BioAssay data set” (2004).
In all, about 400,000 compounds went through this assay and about 2,100 (0.53%) were called active. Another 14% or so got no clear call; they are omitted. How the calls were made is not given here. For the sample, actives were picked, then their nearest neighbours and some compounds at random.

The molecules below were run against Ataxin-2 (Homo sapiens) (UniProt Q99700) (assay: qHTS for Inhibitors of ATXN expression.).
Type: functional

Sequence of Ataxin-2 (Homo sapiens) (Q99700 whole entry): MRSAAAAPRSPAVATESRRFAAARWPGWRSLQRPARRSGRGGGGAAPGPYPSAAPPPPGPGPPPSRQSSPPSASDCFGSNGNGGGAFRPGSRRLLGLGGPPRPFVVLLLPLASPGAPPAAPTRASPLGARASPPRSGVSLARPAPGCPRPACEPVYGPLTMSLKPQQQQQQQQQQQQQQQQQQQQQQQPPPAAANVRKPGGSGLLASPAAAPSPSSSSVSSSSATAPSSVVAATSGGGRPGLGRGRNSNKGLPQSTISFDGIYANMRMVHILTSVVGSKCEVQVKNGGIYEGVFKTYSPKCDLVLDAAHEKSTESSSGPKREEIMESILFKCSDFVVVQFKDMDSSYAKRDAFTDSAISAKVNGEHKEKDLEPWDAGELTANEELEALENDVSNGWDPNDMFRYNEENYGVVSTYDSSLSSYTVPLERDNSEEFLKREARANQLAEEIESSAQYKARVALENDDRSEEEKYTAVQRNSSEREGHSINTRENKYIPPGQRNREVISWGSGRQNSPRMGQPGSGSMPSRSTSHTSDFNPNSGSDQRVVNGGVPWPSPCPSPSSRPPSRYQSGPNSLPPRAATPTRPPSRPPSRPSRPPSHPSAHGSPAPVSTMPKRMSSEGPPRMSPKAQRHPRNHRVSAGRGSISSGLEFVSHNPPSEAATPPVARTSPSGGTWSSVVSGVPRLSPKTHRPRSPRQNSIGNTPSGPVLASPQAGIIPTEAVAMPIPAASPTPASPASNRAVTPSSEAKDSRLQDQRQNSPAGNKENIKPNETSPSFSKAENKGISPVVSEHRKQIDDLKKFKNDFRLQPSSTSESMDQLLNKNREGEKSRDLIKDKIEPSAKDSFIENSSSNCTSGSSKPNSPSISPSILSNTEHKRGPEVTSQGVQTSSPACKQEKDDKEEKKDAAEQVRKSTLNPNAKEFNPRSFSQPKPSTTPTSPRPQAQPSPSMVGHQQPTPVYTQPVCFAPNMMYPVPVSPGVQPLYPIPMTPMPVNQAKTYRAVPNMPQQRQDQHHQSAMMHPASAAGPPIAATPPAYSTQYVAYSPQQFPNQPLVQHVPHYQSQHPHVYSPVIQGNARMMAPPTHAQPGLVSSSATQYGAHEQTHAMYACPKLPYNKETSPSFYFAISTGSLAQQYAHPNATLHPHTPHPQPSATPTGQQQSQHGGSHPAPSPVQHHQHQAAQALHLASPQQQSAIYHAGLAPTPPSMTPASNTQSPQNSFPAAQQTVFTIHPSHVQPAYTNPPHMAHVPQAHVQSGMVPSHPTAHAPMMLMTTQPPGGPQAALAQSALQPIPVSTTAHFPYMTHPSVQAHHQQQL

Row | Compound | Potency
1 | COC(=O)CSc1nc(N)c2c3c(sc2n1)C(c1ccccc1)SC(c1ccccc1)C3 (stereo unspecified) | 35.5 µM (active)
2 | COC(=O)[C@@H]1CCCN1C(=O)c1cnn(-c2ncc3c(n2)-c2ccccc2CCC3)c1C1CC1 | inactive
3 | CCOC(=O)c1c2ccc(OCC(=O)NN)cc2n2ccccc12 | inactive
4 | Cc1ccnc2c1ccc1c(C)ccnc12 | 5.32 µM (active)
5 | CCCCCc1c(-c2cccc(Br)c2)ncn1CCc1ccccc1OC | 39.8 µM (active)
6 | Cc1ccc2[nH]c3c(c2c1)CN(C(=O)CN1CCCCC1)CC3 | inactive
7 | CCOCCCNC(=O)C(NC(=O)c1ccc2c(c1)OCO2)c1ccc(Cl)cc1 (stereo unspecified) | inactive
8 | N=c1c(C(=O)NC2CCCC2)cc2c(=O)n3ccccc3nc2n1CCCN1CCOCC1 | inactive
9 | COc1ccccc1[C@@H]1C(c2ccccc2)=NN(c2ccccc2)[C@H]1C(=O)N1CCOC1=O | inactive
10 | Cc1noc(C)c1CSCC(=O)Nc1ccc(S(C)(=O)=O)cc1 | inactive
11 | COc1ccccc1Cc1c(C2CCCCC2)nc2ccc(Br)cn12 | 17.8 µM (active)
12 | COc1ccc(CCC(=O)OCC(=O)Nc2c(C)n(C)n(-c3ccccc3)c2=O)cc1 | inactive
13 | COc1ccc(/N=c2\oc3ccc(OC)cc3cc2-c2nc3ccccc3[nH]2)cc1 | 31.6 µM (active)
14 | O=C(c1ccco1)[C@@H]1[C@@H]2C(=O)N(c3ccc(F)cc3)C(=O)[C@@H]2[C@H]2C=Cc3ccccc3N21 | inactive
15 | NC(=O)c1nsc(C(=O)N(c2cccc(F)c2)C(C(=O)NCc2ccccc2)c2ccc(O)cc2)c1N (stereo unspecified) | inactive
16 | CC(Sc1nc2ccccc2s1)C(=O)N(C)Cc1ccccc1 (stereo unspecified) | inactive
17 | Cc1cc(C)cc(NC(=O)C2CCCN(C(=O)c3cnn(-c4ccccc4)c3-n3cccc3)C2)c1 (stereo unspecified) | 20 µM (active)
18 | Cn1/c(=N/N=C/c2ccccn2)sc2ccccc21 | inactive
19 | O=C(O)c1ccccc1-c1ccccc1C(=O)Nc1ccc2c(c1)nc(O)c1ccccc12 | inactive
20 | O=C(C[C@H]1C[C@H](C(=O)N2CCCCC2)[C@@]2(CCc3ccccc3)c3[nH]c4cc(-c5ccco5)ccc4c3CCN2C1=O)NCCN1CCOCC1 | 31.6 µM (active)
21 | Cc1ccc(S(=O)(=O)N2CCN(C(=O)CN3C(=O)c4ccc([N+](=O)[O-])cc4C3=O)CC2)cc1C | inactive
22 | Cc1c(CCC(=O)NC2CC2)c(=O)oc2cc(O)ccc12 | inactive
23 | Cc1nc2ccc(Cl)cn2c1[N+](=O)[O-] | inactive
24 | Nc1[nH]c(C(=O)c2ccccc2)c(-c2ccccc2C(F)(F)F)c1C(=O)NCCc1c[nH]c2ccccc12 | 25.1 µM (active)
25 | O=C1C=CC(=O)N1c1ccc(N2CCCCC2)cc1 | 39.8 µM (active)
26 | c1cnn2c(-c3ccc4c(c3)CCO4)cnc2c1 | inactive

Row | Compound | Potency
27 | Cc1ccnn1CC(=O)N/N=C/c1c[nH]nc1-c1ccccc1 | inactive
28 | O=C1Nc2c(Br)cc(Br)c3cccc1c23 | inactive
29 | O=C(O)c1c2c(nc3ccc(Cl)cc13)CCC2 | inactive
30 | CCc1c(C)c(C#N)c2nc3ccccc3n2c1S | inactive
31 | C/C(CC(=O)NCc1ccco1)=N\NC(=O)Cc1ccc(-c2ccccc2)cc1 | inactive
32 | COc1ccccc1CNCC(O)Cn1c2ccccc2c2ccccc21 (stereo unspecified) | 22.4 µM (active)
33 | C[C@H]1CN([C@@H](C)CO)S(=O)(=O)c2ccc(Br)cc2O[C@@H]1CN(C)Cc1ccccc1 | 39.8 µM (active)
34 | O=[N+]([O-])c1ccc(Cc2nnc(O)c3ccccc23)cc1 | inactive
35 | O=C(O)c1cc(-c2c[nH]c3ccccc23)nc2ccc3ccccc3c12 | inactive
36 | CCCCCCN1C[C@@H](n2cc(COC(=O)c3ccccc3)nn2)[C@H](O)C[C@@H]1c1ccc(C)cc1 | 22.4 µM (active)
37 | CC1=C(C(=O)N(C(C)C)C(C)C)CC(CC(=O)NC(c2ccccc2)c2ccccc2)C(=O)N1CCC1=CCCCC1 (stereo unspecified) | 39.8 µM (active)
38 | CCOc1ccccc1/N=c1\oc2cc(O)ccc2cc1C(=O)NCC1CCCO1 (stereo unspecified) | inactive
39 | O=C(O)c1ccc2c(c1)C(=O)N(c1ccc(/C=C/C(=O)c3ccccc3)cc1)C2=O | inactive
40 | COc1cc(C(=O)OC(C)C(=O)NC(=O)NC2CCCCC2)ccc1OC(F)F (stereo unspecified) | inactive
41 | CCN(CC)C(=O)c1cc2c(=O)n3cccc(C)c3nc2s1 | inactive
42 | Nc1nc(-c2ccc(Cl)cc2)c(N=Nc2ccc(S(=O)(=O)N3CCOCC3)cc2)s1 | 29.9 µM (active)
43 | O=C(N/N=C/c1ccc(N2CCOCC2)cc1)c1ccccc1OCCOc1ccccc1 | inactive
44 | O=C1/C(=C/c2ccco2)Oc2c1ccc(O)c2CN1CCCCC1 | inactive
45 | O=C1C=C(N2CCCCC2)c2ccccc2C1=O | 18.9 µM (active)
46 | O=C(c1cnc2nc3ccccc3n2c1)c1cc(F)ccc1O | inactive
47 | CC(C)CN(CC(C)C)S(=O)(=O)c1ccc(C(=O)Nc2sc3c(c2C(N)=O)CCN(C(C)C)C3)cc1 | inactive
48 | Cc1ccc(S(=O)(=O)CCC(=O)OCC(=O)NC(C)c2ccccc2)cc1 (stereo unspecified) | inactive
49 | CC(=O)NC(CC(C)C)C(=O)NC(Cc1ccccc1)C(=O)CCl (stereo unspecified) | 18.9 µM (active)
50 | Clc1ccc(/C=N/N2CCN(Cc3ccccc3)CC2)cc1 | inactive
51 | CN(C)S(=O)(=O)Oc1ccsc1C(=O)Nc1ccc(Br)cc1 | inactive
